“And” between values parts separate entries of the source, which are not always exact repeats. Equal values may be shown once. Results filed as inconclusive are left out. The source made the active and inactive calls. The call rests on the fitted dose curve; in most records, active means well fitted curve in the direction sought with a large enough effect; inconclusive means small, poorly fitted or top-dose-only effect, or another doubt; inactive means no such curve, though single readings can be large; an effect the other way counts as inactive or inconclusive.
Key:
CRL-7250 = normal cell line; assay: Cytotoxic Profiling of Annotated Libraries Using Quantitative High-Throughput Screening (AID 1296008); conditions: Five cell lines viability, CellTiter-Glo ATP luminescence, 48-72 h; max response: stronger effect = lower value; further: nearly all actives have a fitted effect of over 60% in size; further: potency means the concentration at half of the fitted maximal effect; on max response: on the % scale 0 is the no-effect control and ±100 the full control effect
Method in brief: (§1)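 Cells exposed to compounds for 48 or 72 hr at 37 degrees Celsius. Viability read as ATP-coupled luminescence with CellTiter-Glo after 10 min at room temperature.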

HEK293 = assay: as above; conditions: Five cell lines viability, CellTiter-Glo ATP luminescence, 48-72 h; max response: stronger effect = lower value
Method in brief: as §1

HaCat [1] = assay: as above; conditions: Five cell lines viability, CellTiter-Glo ATP luminescence, 48-72 h; max response: stronger effect = lower value
Method in brief: as §1

KB-3-1 = assay: as above; conditions: Five cell lines viability, CellTiter-Glo ATP luminescence, 48-72 h; max response: stronger effect = lower value
Method in brief: as §1

NIH3T3 [2] = assay: as above; conditions: Five cell lines viability, CellTiter-Glo ATP luminescence, 48-72 h; max response: stronger effect = lower value
Method in brief: as §1

MCC-13 = assay: qHTS assay to identify novel small-molecules to repurpose for Merkel cell carcinoma treatment (AID 1296009); conditions: MCC and control cell lines, CellTiter-Glo viability, 72 h; series mostly up to 46 µM; further: nearly all actives have a fitted effect of over 60% in size; further: potency means the concentration at half of the fitted maximal effect
Method in brief: (§2)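 Cells were incubated with compound for 72 hr at 37 degree celsius before CellTiter-Glo addition. Luminescence was normalized with no-cell wells as full cytotoxicity and DMSO as baseline.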

MCC-26 = assay: as above; conditions: MCC and control cell lines, CellTiter-Glo viability, 72 h; series mostly up to 46 µM
Method in brief: as §2

MKL-1 = assay: as above; conditions: MCC and control cell lines, CellTiter-Glo viability, 72 h; series mostly up to 46 µM
Method in brief: as §2

MKL-2 = assay: as above; conditions: MCC and control cell lines, CellTiter-Glo viability, 72 h; series mostly up to 46 µM
Method in brief: as §2

UISO = assay: as above; conditions: MCC and control cell lines, CellTiter-Glo viability, 72 h; series mostly up to 46 µM
Method in brief: as §2

WaGa = assay: as above; conditions: MCC and control cell lines, CellTiter-Glo viability, 72 h; series mostly up to 46 µM
Method in brief: as §2

C33A = assay: Primary qHTS to identify gynecologic anti-cancer compounds using libraries of approved drugs and bioactive compounds (AID 1345084); conditions: Gynecologic cancer cell panel viability, ATPlite luminescence, 48 h; series mostly up to 57.5 µM; further: on the % scale 0 is the no-effect control and ±100 the full control effect; nearly all actives have a fitted effect of over 55% in size
Method in brief: (§3)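 Five-point cytotoxicity, 48 h drug exposure at 37 C, 5% CO2, on cells seeded 16 h beforehand. ATP content read by ATPlite luminescence.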

CAOV3 = assay: as above; conditions: Gynecologic cancer cell panel viability, ATPlite luminescence, 48 h; series mostly up to 57.5 µM
Method in brief: as §3

CASKI = assay: as above; conditions: Gynecologic cancer cell panel viability, ATPlite luminescence, 48 h; series mostly up to 57.5 µM
Method in brief: as §3

Es-2 = assay: as above; conditions: Gynecologic cancer cell panel viability, ATPlite luminescence, 48 h; series mostly up to 57.5 µM
Method in brief: as §3

HeLa = assay: as above; conditions: Gynecologic cancer cell panel viability, ATPlite luminescence, 48 h; series mostly up to 57.5 µM
Method in brief: as §3

W2 = assay: qHTS profiling for inhibitors of Plasmodium falciparum proliferation (AID 504749);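 further: 0% = DMSO vehicle and full inhibition = artemisinin control; nearly all actives have a fitted effect of over 60% in size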; conditions: P. falciparum in erythrocytes, SYBR Green DNA, 72 h; series mostly up to 28.7 µM
Method in brief: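 Readout was DNA-dye fluorescence from lysed cultures, ex 485/em 535 nm. Parasitized red cells had grown 72 h with compound; data scaled between 0.29 uM artemisinin and DMSO wells and corrected using vehicle-only plates.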

HACAT [3] = assay: qHTS assay to identify novel small-molecules to repurpose for Merkel cell carcinoma treatment (AID 1296009); conditions: MCC and control cell lines, CellTiter-Glo viability, 72 h; at 44.8 µM (top of the series) unless noted; further: nearly all actives have a fitted effect of over 60% in size; further: potency means the concentration at half of the fitted maximal effect
Method in brief: as §2

NIH3T3 [4] = assay: as above; conditions: MCC and control cell lines, CellTiter-Glo viability, 72 h; at 44.8 µM (top of the series)
Method in brief: as §2

Clc1cccc(C(c2ccc3nc[nH]c3c2)n2ccnc2)c1 (stereo not given)
inactive: max response (CRL-7250) -3.34% | max response (HEK293) 1.25% | max response (HaCat [1]) -3.24% | max response (KB-3-1) 11.8% | max response (NIH3T3 [2]) -0.487% | Potency (MCC-13) | Potency (MCC-26) | Potency (MKL-1) | Potency (MKL-2) | Potency (UISO) | Potency (WaGa) | Potency (C33A) | Potency (CAOV3) | Potency (CASKI) | Potency (Es-2) | Potency (HeLa)

CC(CNC1CCCCC1)OC(=O)c1ccccc1 (stereo not given)
inactive: max response (CRL-7250) -16.2% | max response (HEK293) -47.9% | max response (HaCat [1]) -18.5% | max response (KB-3-1) 3.78% | max response (NIH3T3 [2]) 0.669% | Potency (MCC-13) | Potency (MCC-26) | Potency (MKL-1) | Potency (MKL-2) | Potency (UISO) | Potency (WaGa) | Potency (C33A) | Potency (CAOV3) | Potency (CASKI) | Potency (Es-2) | Potency (HeLa)

Cc1cc(NS(=O)(=O)c2ccc(N)cc2)nc(C)n1
inactive: Potency (W2) | max response (CRL-7250) -3.14% | max response (HEK293) -0.689% | outcome (HaCat [1]) | max response (KB-3-1) 15.3% | max response (NIH3T3 [2]) 4.17% | outcome (HACAT [3]) | Potency (MCC-13) | Potency (MKL-1) | Potency (MKL-2) | Potency (WaGa) | Potency (C33A) | Potency (CAOV3) | Potency (CASKI) | Potency (Es-2) | Potency (HeLa)

CCCCc1cc2ccccc2c(OCCN(C)C)n1
inactive: max response (CRL-7250) -9.77% | outcome (HaCat [1]) | max response (KB-3-1) -3.23% | max response (NIH3T3 [2]) -15.9% | outcome (HACAT [3]) | Potency (MCC-13) | Potency (MCC-26) | Potency (MKL-1) | Potency (C33A) | Potency (CAOV3) | Potency (Es-2) | Potency (HeLa)
active: Potency (HEK293) 18.8 µM | Potency (WaGa) 21.1 µM

CCN(CC)CCNC(=O)c1cc(Br)c(N)cc1OC
inactive: max response (CRL-7250) 3.66% | max response (HEK293) -7.62% | max response (HaCat [1]) -11.9% | max response (KB-3-1) -23.2% | max response (NIH3T3 [2]) -9.42% | Potency (MCC-13) | Potency (MCC-26) | Potency (MKL-1) | Potency (MKL-2) | Potency (UISO) | Potency (WaGa) | Potency (C33A) | Potency (CAOV3) | Potency (CASKI) | Potency (Es-2) | Potency (HeLa)

C/C=C/c1ccc(O)c(OC)c1
inactive: Potency (W2) | max response (CRL-7250) -0.654% | max response (HEK293) -2.94% | outcome (HaCat [1]) | max response (KB-3-1) -3.67% | max response (NIH3T3 [2]) -0.28% | outcome (HACAT [3]) | Potency (MCC-13) | Potency (MCC-26) | Potency (MKL-1) | Potency (UISO) | Potency (WaGa) | Potency (C33A) | Potency (CASKI) | Potency (Es-2) | Potency (HeLa)

O=C1C(=O)c2ccccc2C(O)=C1C1CCC(c2ccc(Cl)cc2)CC1 (stereo not given)
inactive: max response (CRL-7250) 1.68% | max response (HEK293) 0.597% | max response (HaCat [1]) -2.46% | max response (KB-3-1) -5.6% | max response (NIH3T3 [2]) 2.17% | Potency (MCC-13) | Potency (MCC-26) | Potency (MKL-1) | Potency (MKL-2) | Potency (UISO) | Potency (WaGa) | Potency (C33A) | Potency (CAOV3) | Potency (CASKI) | Potency (Es-2) | Potency (HeLa)

CCc1oc2ccccc2c1C(=O)c1cc(Br)c(O)c(Br)c1
inactive: Potency (W2) | max response (CRL-7250) 0.197% | max response (HEK293) -23.3% | outcome (HaCat [1]) | max response (KB-3-1) -3.26% | max response (NIH3T3 [2]) -25.3% | outcome (HACAT [3]) | Potency (MCC-13) | Potency (MCC-26) | Potency (MKL-1) | Potency (MKL-2) | Potency (C33A) | Potency (CASKI) | Potency (Es-2)

CCOC(=O)c1ccc(N)cc1
inactive: Potency (W2) | max response (CRL-7250) -8.72% | max response (HEK293) -24% | max response (HaCat [1]) -25.3% | max response (KB-3-1) 1.36% | max response (NIH3T3 [2]) -0.465% | Potency (MCC-13) | Potency (MCC-26) | Potency (MKL-1) | Potency (MKL-2) | Potency (UISO) | Potency (WaGa) | Potency (C33A) | Potency (CAOV3) | Potency (CASKI) | Potency (Es-2) | Potency (HeLa)

O=C(O)CCc1nc2ccccc2[nH]1
inactive: max response (CRL-7250) -5.04% | max response (HEK293) -3.96% | max response (HaCat [1]) -3% | max response (KB-3-1) -8.67% | max response (NIH3T3 [2]) -8.19% | Potency (MCC-13) | Potency (MCC-26) | Potency (MKL-1) | Potency (MKL-2) | Potency (UISO) | Potency (WaGa) | Potency (C33A) | Potency (CAOV3) | Potency (CASKI) | Potency (Es-2) | Potency (HeLa)

NCCNC(=O)c1ccc(Cl)cn1
inactive: Potency (W2) | outcome (CRL-7250) | max response (HEK293) -1.7% | outcome (HaCat [1]) | max response (KB-3-1) -16.4% | max response (NIH3T3 [2]) 2.21% | outcome (HACAT [3]) | Potency (MCC-13) | Potency (MKL-1) | Potency (UISO) | Potency (WaGa) | Potency (C33A) | Potency (CASKI) | Potency (Es-2) | Potency (HeLa)

O=C1[C@H](CC[C@H](O)c2ccc(F)cc2)[C@@H](c2ccc(O)cc2)N1c1ccc(F)cc1
inactive: max response (CRL-7250) 1.5% | outcome (CRL-7250) | max response (HaCat [1]) -6.94% and -19.1% | max response (KB-3-1) -8.72% and 5.64% | max response (NIH3T3 [2]) -18.6% and -29.1% | Potency (MCC-13) | Potency (MCC-26) | Potency (MKL-1) | Potency (MKL-2) | Potency (UISO) | Potency (C33A) | Potency (CAOV3) | Potency (CASKI) | Potency (Es-2) | Potency (HeLa)

CC(=C(CCOC(=O)C(C)C)SSC(CCOC(=O)C(C)C)=C(C)N(C=O)Cc1cnc(C)nc1N)N(C=O)Cc1cnc(C)nc1N
inactive: max response (CRL-7250) 0.406% | max response (HEK293) -4.89% | outcome (HaCat [1]) | max response (KB-3-1) 1.98% | outcome (NIH3T3 [2]) | outcome (HACAT [3]) | Potency (MCC-13) | Potency (MCC-26) | Potency (MKL-1) | outcome (NIH3T3 [4]) | Potency (UISO) | Potency (WaGa) | Potency (C33A) | Potency (CAOV3) | Potency (CASKI) | Potency (Es-2) | Potency (HeLa)

COC(=O)C(c1ccccc1Cl)N1CCc2sccc2C1 (stereo not given)
inactive: max response (CRL-7250) -10.1% | max response (HEK293) 4.89% | max response (HaCat [1]) 4.22% | max response (KB-3-1) -8.1% | max response (NIH3T3 [2]) -4.69% | Potency (MCC-13) | Potency (MCC-26) | Potency (MKL-1) | Potency (MKL-2) | Potency (UISO) | Potency (WaGa) | Potency (C33A) | Potency (CAOV3) | Potency (CASKI) | Potency (Es-2) | Potency (HeLa)

Reference: PubChem BioAssay (NCATS)
